Rows were chosen to be rich in hits. Some 12% of all compounds tested hit in one or more screens of this group.
USP30 inh: blocks human USP30 ubiquitin-rhodamine cleavage. purified USP30, Ub-rhodamine cleavage fluorescence. inhibition, % at 25 µM. 5.3% of 47,000 active. AID 1645860
USP8 block: human USP8 deubiquitinase inhibition; P40818; purified USP8, Ub-rhodamine cleavage fluorescence, 30 min; inhibition, % at 20 µM; 4.2% of 47,000 active; AID 1645853
USP17 block: human USP17-like deubiquitinase inhibition. AID 1645855. A8MUK1. purified USP17, Ub-rhodamine cleavage fluorescence, 3 h. 6.5% of 47,000 active. inhibition, % at 50 µM
Numbers without * were called inactive; i = inactive; . = not tested or not shown. No stated cut-off is given here; in the data, active means inhibition above about 30%; inactive means the rest.

SMILES	USP30 inh	USP8 block	USP17 block
Cc1ccc(-c2nc(Cn3cnc4ccccc4c3=O)cs2)cc1	57.9*	37.0*	37.3*
COCC(=O)N1CCCC(c2cc(-c3ccnn3C)nc(C)n2)C1 (configuration not stated)	18.0	7.7	13.4
Cc1ccc(S(=O)(=O)NCCc2cn(C)c3ncccc23)cc1	-1.7	8.8	-6.9
COc1ccc(CC(=O)N2CCc3nc(C(N)=O)sc3CC2)cc1	-153.9	1.2	3.2
COc1cccc(NC(=O)c2nnn(-c3ccccc3)n2)c1	0.2	-3.1	-0.8
O=C(NC(=O)c1ccc(-c2cccs2)s1)Nc1ccc(Cl)cc1	-32.4	-1.1	-3.8
COc1ccc(Cn2cc(-c3ccc(Cl)cc3)cc(C#N)c2=O)cc1	41.5*	6.5	13.8
Cc1ccc(NC(=O)CC2C(=O)N(Cc3ccccc3)c3nc4ccccc4n32)cc1 (configuration not stated)	2.3	0.7	32.3*
Cn1c(=O)n([C@@H](Cc2ccccc2)C(=O)N[C@@H](C(=O)O)c2ccc(O)cc2)c(=O)c2ccccc21	10.3	75.1*	23.8
O=C(Nc1ccc(F)cc1Cl)c1ncoc1-c1cccs1	2.1	7.7	-3.5
Cc1ccc(N2CCCn3c2nc2c3c(=O)n(CC(=O)OCc3ccccc3)c(=O)n2C)cc1	8.8	-72.2	3.3
CCn1cnc2c(-c3ccccc3)cn(CC(=O)NCc3ccc(F)cc3)c2c1=O	-76.0	14.0	0.2
c1ccc(-c2nc(N3CCc4ccccc4C3)c3ccccc3n2)cc1	.	0.9	-31.3
Cc1ccc(CNc2nc(Nc3ccc(C)cc3)c3cnn(C)c3n2)cc1	4.3	1.2	7.6
CC(C)C(NS(=O)(=O)c1ccc2c(c1)OCCO2)C(=O)Nc1cccc(F)c1 (configuration not stated)	38.7*	21.4	44.3*
CC(C(=O)Nc1ccc2c(c1)OCO2)N1CCC(C(=O)c2ccccc2)CC1 (configuration not stated)	-11.9	6.0	-0.3
COc1ccc(-c2cc3ncnc(NC(C)c4ccco4)c3s2)cc1 (configuration not stated)	-20.8	15.1	58.3*
Fc1ccc(OCCn2c(COc3ccccc3)nc3ccccc32)cc1	15.7	4.6	23.0
Cc1ccccc1CNC(=O)C1CCCN(S(=O)(=O)N2CCCCCC2)C1 (configuration not stated)	39.2*	-14.4	-4.6
CCC1=C(c2ccc(C)cc2)S(=O)(=O)NC1=NCC(=O)NC(C)c1ccccc1 (configuration not stated)	14.1	0.0	54.4*
O=C(CC1C(=O)N(Cc2cccnc2)c2nc3ccccc3n21)Nc1cccc2ccccc12 (configuration not stated)	22.1	-37.4	64.2*
O=c1c2cc(F)ccc2ncn1C1CCN(S(=O)(=O)c2ccccc2)CC1	0.3	6.2	0.9
O=C(Cn1c(NCCO)nc2ccccc21)NCC1CCCO1 (configuration not stated)	3.1	-18.7	5.7
COc1ccc(-c2nccn3cc(C(=O)N4CCN(C)CC4)nc23)cc1	17.7	13.1	0.0
COc1ccc(-c2cc3nc([C@H](C)NC(=O)Cc4ccccc4C)nn3cn2)cc1	26.6	94.4*	60.8*
SMILES	USP30 inh	USP8 block	USP17 block
COc1ccc(CSc2nccc(-c3ccc(Cl)cc3)c2C#N)cc1	2.4	-43.9	-3.4
COc1ccc(NC(=O)c2oc(=O)c3ccccc3c2-c2ccccc2)cc1Cl	0.3	18.2	6.1
O=C(Nc1ccncc1)c1cn(Cc2ccccc2)cc2c(=O)n(-c3ccccc3)nc1-2	49.9*	17.8	24.2
O=C(COC(=O)c1ccccc1NS(=O)(=O)c1ccc2c(c1)OCCO2)c1ccc([N+](=O)[O-])cc1	-14.8	-131.6	-20.1
CC(=O)Nc1cccc2c(C(=O)NCCN3CCCCC3)ccnc12	-1.3	-1.6	-6.9
CC1Oc2ccc(NC(=O)c3cccc(S(=O)(=O)N4CCc5ccccc5C4)c3)cc2NC1=O (configuration not stated)	-13.7	-6.6	31.4*
COc1ccc(C(=O)NCc2nnc(SCC(=O)Nc3cccc4ccccc34)o2)cc1	-11.6	-18.9	-0.4
CCCc1cc(N2CCN(C(=O)C3CCC3)CC2)nc2nnc(C)n12	-15.7	-7.0	.
COc1ccc(OC)c(S(=O)(=O)N2CCN(Cc3nnnn3-c3ccccc3)CC2)c1	17.8	0.1	7.2
NC(=O)C1CCN(C(=O)c2nnn(-c3ccccc3)n2)CC1	33.7*	15.7	16.2
COc1ccccc1C(=O)Nc1nc2ccccc2n1CCOc1ccccc1	.	2.2	-30.7
Cc1cc(-c2noc(-c3ccoc3C)n2)c2ccccc2n1	-93.1	37.0*	3.6
CC(NC(=O)c1ccc2cn[nH]c2c1)c1ccccc1 (configuration not stated)	4.0	-8.4	-9.5
CCOc1ccc(NC(=O)c2ccc3ccccc3n2)cc1	3.5	-8.0	.
COc1ccc(NC(=O)NCCN2CCc3ccccc3C2)cc1OC	.	3.1	0.9
NS(=O)(=O)c1cccc(NCc2nc3scc(-c4ccccc4)c3c(=O)[nH]2)c1	31.5*	5.7	42.8*
Cc1ccccc1Nc1nccc(C2CCCN(C(=O)C3CCCC3)C2)n1 (configuration not stated)	15.0	10.8	-0.7
CS(=O)(=O)Nc1cccc(NC(=O)c2cccc3ncccc23)c1	-33.0	17.4	17.2
CCCCC(=O)Nc1nnc(C2CC(=O)N(c3ccc(C)cc3)C2)s1 (configuration not stated)	-0.7	52.4*	12.4
Cc1cc(C)cc(NS(=O)(=O)c2cc3c4c(c2)CC(=O)N4CCC3)c1	-7.2	6.5	-11.8
N#Cc1c(F)cccc1N1CCC(C2CCCCCN2C(=O)C2CC2)CC1 (configuration not stated)	34.4*	2.6	15.1
Cc1nnc2cc(N3CCN(C(=O)c4ccc(Cl)cc4)CC3)cnn12	-6.3	-18.0	5.0
COc1ccc([C@H]2C[C@@H](O)[C@@H](O)[C@@H]2NC(=O)c2cccc(C#N)c2)cc1	20.6	2.3	1.9
Cc1ccc(C(=O)Nc2ccccc2OCc2cc(=O)n3cc(C)sc3n2)cc1	23.4	-7.2	10.1
Cc1ccc(Nc2nc(NCCc3ccccc3)nc3c2cnn3C)cc1	15.7	-5.9	73.5*
SMILES	USP30 inh	USP8 block	USP17 block
CC1CCN(S(=O)(=O)N2CCCC(C(=O)Nc3ccccc3C(F)(F)F)C2)CC1 (configuration not stated)	19.0	9.5	13.6
O=C(Nc1ccc2c(c1)OCCO2)Nc1nnc(CC(=O)N2CCOCC2)s1	1.5	-3.5	-6.7
Cc1ccc(NC(=O)CC2C(=O)N(Cc3cccnc3)c3nc4ccccc4n32)cc1 (configuration not stated)	-2.8	-0.4	-10.4
CC(C)=CCC/C(C)=C/CCC(C)(O)C1Cc2c(c3ccccc3[n+]([O-])c2C)O1 (configuration not stated)	30.3*	11.5	18.9
N#Cc1ccccc1NC(=O)C1CN(C(=O)c2ccc3c(c2)OCO3)C1	-0.1	0.2	-2.1
COc1ccccc1CNC(=O)c1cnc(NCc2ccccc2)nc1C	-110.5	-48.1	-33.6
O=C(NCc1ccc2c(c1)OCO2)c1ccc(C2SCC(=O)N2Cc2ccco2)cc1 (configuration not stated)	4.6	35.8*	56.3*
CNc1ccc(-c2noc([C@@H]3CCCN3Cc3cccc(C#N)c3)n2)cn1	-26.8	-6.8	-69.1
Cc1ccc(NC(=O)CSc2nnc(-c3ccncc3)o2)cc1	23.6	-1.5	0.7
COc1ccc(-c2ccc(=O)n(Cc3ccc(C)cc3)n2)cc1OC	17.2	16.7	10.3
CC(C)Nc1nc(-c2ccccc2)nnc1-c1ccccc1	30.9*	23.8	17.0

Screening results deposited in PubChem by Buhrlage Lab, Dana-Farber Cancer Institute and Novartis Institutes for BioMedical Research (Cambridge, Mass).
